Structures are written as SMILES. Records with an inconclusive call do not appear. Where a call stands in place of a potency, no number is given. Unmarked numbers belong to inactive results. The source made the active and inactive calls. Calls come from the whole dose curve; as a rule, active = well fitted activation curve with a large enough effect; inconclusive = small, poorly fitted or top-dose-only effect; inactive = flat fitted curve, though single readings scatter.
Potency is the fitted concentration of half-maximal effect.

The nature of this assay: Primary redox qHTS assay for identification of artifact compounds. (AID 1845223). The conditions noted are these: Amplex Red/HRP redox cycling with DTT, fluorescence; series mostly up to 53.8 µM. From the text:
PI: Alexander Tropsha Ph.D.
UNC Eshelman School of Pharmacy
University of North Carolina, Chapel Hill, North Carolina
Hits from high-throughput screening (HTS) of chemical libraries are often false positives due to their interference with the assay detection technology. In response to this problem, we generated the largest publicly available library of chemical liabilities and developed a free webtool to predict HTS artifacts, both of which are described herein. More specifically, we generated, curated, and integrated HTS datasets for thiol reactivity, redox activity, and luciferase (firefly and nano) activity. Using these curated datasets, we developed and validated several Quantitative Structure-Interference Relationship (QSIR) models to predict nuisance behavior. […] These models were employed for virtual profiling of the National Center for Advancing Translational Science's (NCATS) in-house library, and 256 compounds for each assay were selected for the experimental validation of nuisance behavior. The BA for these external predictions ranged from 58 to 78% for compounds within the applicability domains of the models. […] The models developed in this study, along with aggregation models previously developed by our group (SCAM Detective) were implemented in "Liability Predictor," an online tool which may be used as part of chemical library design or for triaging HTS hits. Both the models and the curated datasets are publicly available at https://liability.mml.unc.edu/.
SEQUENCE No. (e.g., 1, 2, 3, etc.); […] (e.g., Cells, Incubation, Reagent, etc.); VALUE; DESCRIPTION.
1; Reagent; 3 uL; Amplex Red and HRP mixture.
2; Compounds and control; 16 nL; Kalypsis pin tool (Wako USA) equipped with a 1536-well pin head. […]
6; Detection; Fluorescence, ViewLux microplate reader, 525 nm excitation, 598 nm emission.
NOTES (numbers refer to Sequence numbers above)
1. 3 uL of a mixture containing Amplex Red (25 uM final concentration) and horseradish peroxidase (HRP; 250 mU/mL final concentration) in assay buffer (HBSS) was dispensed into all wells of a 1536-well assay plate (solid-bottom black plate; Greiner Bio One, Monroe, NC).
2. A Wako Pin-tool (Wako Automation, Richmond, VA) was used to transfer 16 nL of compounds (consisting of 7-plates in qHTS format, final concentration range 18.3 nM to 114 uM) or control DA3003 (final concentration range 1.22 nM to 40 uM).
3. 15 min. incubation at room temperature protected from light.
4. 1 uL of DTT (prepared fresh; final concentration 250 uM) was dispensed for a final assay volume of 4 uL.
5. Plates were centrifuged (121xg, 15 seconds) and incubated for 30 minutes at room temperature protected from light.
6. Samples were read for fluorescence (Ex/Em = 525(20)/598(25) nm) on a ViewLux CCD imager (PerkinElmer). Data were normalized to DMSO (0% activity) and DA3003 (10 uM final concentration; 100% activity) and the resulting percent inhibition data were fitted to a 4-parameter Hill equation using NCATS in-house software.
A general note: Quantitative high-throughput screening tests each substance at several concentrations.
For `CC(C)c1cccc(C(C)C)c1NC(=O)Nc1ccc(Sc2ccc([N+](=O)[O-])cc2)cc1`, the Potency entry was “inactive”. In the case of `CO[C@H]1[C@@H](O)[C@H](O[C@H]2CC[C@@]3(C)C(CCC4C3CC[C@]35COC6(COC(=O)C6)C3CCC45O)C2)O[C@@H](C)[C@@H]1OC1OC(CO)C(OC2OC(CO)C(O)C(O)C2O)C(O)C1O` (stereo not given in full), the redox activity (% of DA3003) was -0.0298% [at 11.5 µM]. Turning to `C[C@@H]1CC[C@@]23CC[C@]4(C)[C@@](C=CC5[C@@]6(C)CC[C@H](O)C(C)(C)C6CC[C@]54C)(OC2=O)C3[C@H]1C` (stereo not given in full), the Potency result was “inactive”. Take `CCOc1ccc(-n2c(C(C)N(Cc3cccnc3)C(=O)Cc3ccc(F)c(C(F)(F)F)c3)nc3ncccc3c2=O)cc1` (stereo not given): the Potency result was “inactive”.

Regarding `O=C(Nc1ccnc(NC(=O)C2CC2)c1)c1c(Cl)cccc1Cl`, the Potency entry was “inactive”. As to `COC(=O)C1=CO[C@@H](O[C@@H]2O[C@H](CO)[C@@H](O)[C@H](O)[C@H]2O)[C@H]2[C@@H]1C=C[C@]21C=C([C@H](C)OC(=O)/C=C/c2ccc(O)cc2)C(=O)O1`, the Potency result was “inactive”. Take `O=C1c2ccc(Nc3ccc(F)cc3F)cc2CCc2ccc(OCC(O)CO)cc21` (stereo not given): the Potency result was “inactive”. As for `CC1=C(C(=O)OC2CCCCC2)C(c2ccc([N+](=O)[O-])cc2)C2=C(CC(C)(C)CC2=O)N1` (stereo not given), the Potency is 2.12 µM (active). Take `Cc1cc(C(=O)Nc2cc(Oc3ccc4nc(NC(=O)C5CC5)cn4n3)ccc2C)n(C)n1`: the Potency result was “inactive”.

For the molecule `COc1cc(F)c(C(C)C)cc1-c1ccc(C(F)(F)F)cc1CN1C(=O)OC(c2cc(C(F)(F)F)cc(C(F)(F)F)c2)C1C` (stereo not given), the Potency result was “inactive”. In the case of `CC1(C)CC[C@]23CO[C@@]4(CCC5[C@@]6(C)CC[C@H](O[C@@H]7OC[C@H](O[C@@H]8O[C@H](CO)[C@@H](O)[C@H](O)[C@H]8O[C@@H]8OC[C@@H](O)[C@H](O)[C@H]8O)[C@H](O)[C@H]7O)[C@@](C)(CO)C6CC[C@@]5(C)[C@]4(C)CC2=O)[C@@H]3C1` (stereo not given in full), the redox activity (% of DA3003) was -0.913% [at 11.5 µM].

As for `CCC(C)C(=O)Oc1cc(C)ccc1C1(COC(=O)C(C)C)CO1` (stereo not given), the Potency entry is “inactive”. On the same count and under the same terms, the value for `CC(C)(O)c1ccn2c(-c3ccc(F)c(-c4ccc(F)cc4C#N)c3)cnc2c1F` was “inactive”. Turning to `O=C(N[C@@H]1CCCc2c1cnn2-c1ccc(F)cc1F)c1ccccn1`, the Potency entry is “inactive”. Take `Cc1csc(N(C(=O)CSc2ccc(-c3ccccc3)nn2)C2CC2)n1`: the Potency entry is “inactive”. As for `CC(C)NC(=O)N1CC[C@H](N=C2Nc3cc(F)ccc3N(CC(F)F)c3ccc(Cl)cc32)C1`, the redox activity (% of DA3003) is 12.5% [at 11.5 µM]. As for `Cc1[nH]c(/C=C2\C(=O)Nc3ccc(F)cc32)c(C)c1C(=O)NCCN1CCCC1`, the Potency result was “inactive”.

As for `COc1ccncc1C(=O)NC(=O)Nc1ccc(-c2ccccc2)c(C(F)(F)F)c1`, the Potency result was “inactive”.

Regarding `O=c1cc(OCc2ccc(F)cc2)ccn1-c1ccc(OCCN2CCCC2)cc1`, the Potency result was “inactive”. On to `COc1ccc2cc(-c3cc(-c4cc(Cl)cc(Cl)c4)nn3C(C)c3ccc(C(=O)NCCC(=O)O)cc3)ccc2c1` (stereo not given), for which the Potency entry is “inactive”. The same measure, in the same setting: the value for `C=C1C(=O)OC2/C=C(\C)CC3C=C(CC/C=C(\C)CCC12)C(=O)O3` (stereo not given) was “inactive”; that for `CCN1CCC[C@@H]1CNC(=O)c1ccc2c(c1)NC(=O)c1cccc(C)c1S2` was “inactive”; that for `N[C@@H]1c2cccnc2[C@H](OC(=O)N2CCC(n3c(=O)[nH]c4ncccc43)CC2)CC[C@H]1c1cccc(F)c1F` was “inactive”. Regarding `COC(=O)N1CCC(n2ncc3c(N4CCOCC4)nc(-c4ccc(NC(=O)NC5CC5)cc4)nc32)CC1`, the Potency result was “inactive”. Take `CC(=O)OC1C(OC(=O)c2ccccc2)C2C(C)(C)CCC(OC(C)=O)C2(C)C23CCC(C)(C2)C(=O)CC13` (stereo not given): the Potency result was “inactive”. For the molecule `CC(=O)O[C@@H]1C[C@@]23C[C@@]24CC[C@H](O[C@@H]2OC[C@H](O)[C@H](O)[C@H]2O)C(C)(C)[C@@H]4CC[C@H]3[C@]2(C)[C@@H](O)C34O[C@H](C[C@@H](C)[C@@H]3[C@@]12C)[C@@H](C(C)(C)O)O4`, the Potency entry was “inactive”. The same measure, in the same setting: the value for `CCCCOC(=O)NS(=O)(=O)c1sc(CC(C)C)cc1-c1ccc(Cn2ccnc2)cc1` was “inactive”. On to `CC[C@H](C(=O)Nc1ccccc1N1CCCC1)c1ccccc1`, for which the Potency entry was “inactive”.

Consider `Cc1ccc(-c2c(C(=O)CCl)n(CCCO)c3ncnc(N)c23)cc1`, for which the Potency was 15 µM (active). Regarding `C=C1CCN([C@H](C)[C@](O)(Cn2cncn2)c2ccc(F)cc2F)CC1`, the Potency result is “inactive”. Take `N#Cc1ccc(-c2ccc(S(=O)(=O)Nc3cccc(N)n3)cc2)cc1`: the Potency result was “inactive”. As to `CCC(=O)N1CCOc2c(cc(-c3ccc(OC)c(OC)c3)cc2OC[C@H]2CCCN(C)C2)C1`, the Potency result was “inactive”. Turning to `O=C(OC1CN2CCC1CC2)N1CCc2ccccc2C1c1ccccc1` (stereo not given), the Potency result is “inactive”. The same measure, in the same setting: the value for `O=C(Nc1cc(C(F)(F)F)cc(C(F)(F)F)c1)c1cnc(Cl)nc1C(F)(F)F` was “inactive”; that for `CC1=C2C[C@@]3(C)C(CCC[C@@H]3C)C(O)C2OC1=O` (stereo not given in full) was “inactive”; that for `CC(=O)C=C=C1C(C)(C)CC(O)CC1(C)O[C@@H]1O[C@H](CO[C@H]2OC[C@](O)(CO)[C@H]2O)[C@@H](O)[C@H](O)[C@H]1O` (stereo not given in full) was “inactive”. `CC(NC(=O)Cc1cc(F)cc(F)c1)C(=O)NC1C(=O)N(C)c2ccccc2-c2ccccc21` (stereo not given): the Potency entry was “inactive”. The same measure, in the same setting: the value for `OC1(CN2CCC(COc3noc4cccc(O[C@@H]5CCOC5)c34)CC2)CCOCC1` was “inactive”; that for `CC(=O)O[C@H]1CC2C(COC(=O)CC(C)C)=CO[C@@H](OC(=O)CC(C)C)C2[C@]12CO2` (stereo not given in full) was “inactive”; that for `COC1CC(=O)C23C(=O)NC(Cc4c[nH]c5ccccc45)C2C(C)C2(C)OC2C3/C=C/CC(C)CC1O` (stereo not given) was “inactive”.

The values above are taken from PubChem BioAssay (NCATS).
